IL-1B inflam inh = inflammasome signaling inhibition, IL-1 beta readout | THP-1 LPS/ATP IL-1B secretion, AlphaLISA, 16 h; stronger effect = lower value | activity change, % at 57.5 µM | 4.7% of 360,000 active | AID 743279; in the data active means activity change below about -50%; inconclusive means mostly about -30% to -49%
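Secreted IL-1B measured by AlphaLISA bead assay after 16 h compound exposure of THP-1 cells; compounds (final up to 57.5 uM) added 1 h before LPS (250 ng/mL) and ATP (1.25 mM) stimulation; lower signal means less secretion.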
12-LOX inh = inhibitors of human 12S-lipoxygenase ALOX12. P18054. purified 12hLO, xylenol orange hydroperoxide absorbance. Potency, µM (series often up to 108 µM), without a hit: top-dose activity change, negative = inhibition, actives largely listed as inhibitors. 1.1% of 580,000 active. AID 1671190; further: potency means the concentration at half of the fitted maximal effect
Target sequence (P18054 whole entry, looked up): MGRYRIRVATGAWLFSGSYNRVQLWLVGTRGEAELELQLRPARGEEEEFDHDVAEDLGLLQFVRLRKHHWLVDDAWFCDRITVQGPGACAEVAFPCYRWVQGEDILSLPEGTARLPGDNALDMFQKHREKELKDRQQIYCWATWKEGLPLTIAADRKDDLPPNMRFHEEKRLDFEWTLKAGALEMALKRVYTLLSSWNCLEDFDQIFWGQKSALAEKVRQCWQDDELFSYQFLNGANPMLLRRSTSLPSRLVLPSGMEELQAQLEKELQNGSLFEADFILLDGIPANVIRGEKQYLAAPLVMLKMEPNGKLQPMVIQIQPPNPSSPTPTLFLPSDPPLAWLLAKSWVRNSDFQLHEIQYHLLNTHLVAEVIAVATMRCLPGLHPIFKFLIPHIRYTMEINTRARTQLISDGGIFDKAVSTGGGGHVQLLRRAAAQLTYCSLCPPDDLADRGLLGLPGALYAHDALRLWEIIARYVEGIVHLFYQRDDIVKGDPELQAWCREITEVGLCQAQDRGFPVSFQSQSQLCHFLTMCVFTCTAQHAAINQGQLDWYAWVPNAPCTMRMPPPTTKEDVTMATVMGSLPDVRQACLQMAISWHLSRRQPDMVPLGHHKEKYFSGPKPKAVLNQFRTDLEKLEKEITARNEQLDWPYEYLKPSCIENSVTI
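Purified human 12hLO at 150 nM in 25 mM Hepes, 0.01% Triton X-100, pH 7.0, preincubated 15 min at room temperature with compound. Reaction started with 40 uM arachidonic acid, 30 min at room temperature. Hydroperoxide measured by Fe-xylenol orange, 573/405 nm absorbance ratio.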
DT40 TDP1 no CPT = qHTS for Inhibitors of human tyrosyl-DNA phosphodiesterase 1 (TDP1): qHTS in cells in absence of CPT; DT40 Tdp1-/- hTDP1 cells, no CPT, ATP luminescence, 48 h; Potency, µM (highest dose often 46.2 µM), without a hit: at the top dose activity change, negative = growth inhibition, usual class: inhibitors; 15% of 420,000 active; further: potency means the concentration at half of the fitted maximal effect; nearly all actives have a fitted effect of over 55% in size
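Compound effects on proliferation are scored in DT40 Tdp1-/-;hTDP1 cells in the absence of CPT. ATP levels (CellTiter-Glo luminescence) are recorded after a ≥48 hr, 37 °C incubation.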
DT40 TDP1 CPT = DT40-hTDP1 cell growth loss with CPT. chicken DT40 Tdp1-/-;hTDP1 cells + 20 nM CPT, ATP luminescence, 48 h. Potency, µM (doses to about 46.2 µM), inactives show top-dose activity change, negative = growth inhibition, hits mostly inhibitors. 12% of 420,000 active; further: potency means the concentration at half of the fitted maximal effect; nearly all actives have a fitted effect of over 55% in size
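Chicken DT40 Tdp1-/- cells complemented with human TDP1, 400 cells/well, exposed to compounds plus 20 nM camptothecin for at least 48 h at 37 C; viability read as ATP content by CellTiter-Glo luminescence.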
HT1080 IDH1KD tx = toxicity to HT-1080 IDH1 knockdown cells (counter line); HT-1080 IDH1 knockdown viability, ATP luminescence, 48 h; Potency, µM (highest dose often 46.1 µM), for inactives: at the highest dose activity, negative = toxicity, usual class: cytotoxic; AID 686971; 2% of 360,000 active;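 further: potency means the concentration at half of the fitted maximal effect; 0% = DMSO wells and -100% = cell-free medium wells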
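After a 2 h attachment period, IDH1KD HT-1080 cells took pin-transferred compound for 48 h at 37 °C; ATP-based luminescence after 10 min room-temperature reagent incubation reported viability.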
HT1080NT lethal = kills 2HG-producing HT-1080-NT fibrosarcoma cells; AID 686970; HT-1080-NT fibrosarcoma viability, CellTiter-Glo ATP luminescence, 48 h; Potency, µM (titrated, usually from 46.1 µM), for inactives: top-dose activity, negative = less viability, hits mostly cytotoxic; 1.6% of 360,000 active;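 further: NT is the 2HG producing partner of a matched IDH1 knockdown line; potency means the concentration at half of the fitted maximal effect; 0% = DMSO-treated cells and -100% = media-only wells without cells; nearly all actives have a fitted effect of over 55% in size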
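Viability by CellTiter-Glo luminescence after 48 h compound exposure at 37C of HT-1080-NT cells (750/well, RPMI, 5% FBS). % activity scaled between DMSO wells and medium-only wells, then curve-fitted and categorized by curve class.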
* marks the source's active call; other numbers are inactive results; [ ] = dose if it differs, or a comment. This is one part of a sample in which hits are shown more often than they occur. Unless noted, the call rests on the fitted dose curve; in most records, active means well fitted curve in the direction sought with a large enough effect; inconclusive means small, poorly fitted or top-dose-only effect, or another doubt; inactive means no such curve, though single readings can be large; an effect the other way counts as inactive or inconclusive. Unless noted, on the % scale 0 is the no-effect control and ±100 the full control effect.

Results for COc1cccc(CNC(=O)[C@@H]2C[C@@H](O)CN2C2CCN(C(=O)c3cccs3)CC2)c1 ?
12-LOX inh: -3%

How did CC1Sc2ccc(S(=O)(=O)CCC(=O)N(C)Cc3ccccc3)cc2NC1=O (stereo unspecified) do in these assays?
IL-1B inflam inh: 29; 12-LOX inh: 4%; DT40 TDP1 no CPT: inconclusive; DT40 TDP1 CPT: 18µM*; HT1080 IDH1KD tx: -4%; HT1080NT lethal: -2%

What do the screens show for `O=C(O)C(c1ccccc1)N1C(=O)/C(=C\c2ccc(-c3ccc(Br)cc3)o2)SC1=S` (stereo unspecified)?
IL-1B inflam inh: 5; 12-LOX inh: 6.3µM*; DT40 TDP1 no CPT: -22%; DT40 TDP1 CPT: -25%; HT1080 IDH1KD tx: -2%; HT1080NT lethal: 2%

How did Cn1nc(C(F)(F)F)c2cc(C(=O)Nc3ccc(C(F)(F)F)cc3)sc21 do in these assays?
IL-1B inflam inh: inconclusive; 12-LOX inh: inconclusive; DT40 TDP1 no CPT: 21µM*; DT40 TDP1 CPT: inconclusive; HT1080 IDH1KD tx: inconclusive; HT1080NT lethal: inconclusive

What do the screens show for `CCOC(=O)c1c(C)n(-c2ccccc2)c2ccc(OC(=O)c3cccc(C)c3)cc12`?
12-LOX inh: -22%; DT40 TDP1 no CPT: inconclusive; DT40 TDP1 CPT: inconclusive

Results for NCCCCCCNS(=O)(=O)c1cccc2ccccc12 ?
12-LOX inh: 234%; DT40 TDP1 no CPT: 14µM*; DT40 TDP1 CPT: 16µM*

How did O=C(NCCc1ccc(Cl)cc1)c1ccc(CS(=O)Cc2ccc(Cl)cc2)o1 (stereo unspecified) do in these assays?
IL-1B inflam inh: inconclusive; 12-LOX inh: 0%; DT40 TDP1 no CPT: -19%; DT40 TDP1 CPT: inconclusive; HT1080 IDH1KD tx: -30%; HT1080NT lethal: -14%

How did CC(C)(C)c1ccc(S(=O)(=O)/C=C/C#N)cc1 do in these assays?
DT40 TDP1 no CPT: 0.56µM*; DT40 TDP1 CPT: 0.79µM*

Results for Cc1cc(C)cc(NC(=O)C2CCCN2S(=O)(=O)c2ccc3c(c2)CCCC(=O)N3)c1 (stereo unspecified) ?
12-LOX inh: -26%; DT40 TDP1 no CPT: inconclusive; DT40 TDP1 CPT: inconclusive

How did CCOc1ccc2nc(S(=O)(=O)NC(=O)C3(C)CCN3C(=O)CCc3cccs3)sc2c1 (stereo unspecified) do in these assays?
IL-1B inflam inh: 54; 12-LOX inh: -7%; DT40 TDP1 no CPT: -2%; DT40 TDP1 CPT: 7%; HT1080 IDH1KD tx: inconclusive; HT1080NT lethal: 12%

What do the screens show for `CC(=O)c1ccccc1NC(=O)C1(c2ccccc2)CCC1`?
12-LOX inh: 7%

What do the screens show for `Fc1ccc(Nc2cncc(-c3ccsc3)c2)cc1Cl`?
IL-1B inflam inh: 0; 12-LOX inh: 40µM*; DT40 TDP1 no CPT: 18µM*; DT40 TDP1 CPT: 16µM*; HT1080 IDH1KD tx: -6%; HT1080NT lethal: 4%

How did c1ccc2c(c1)[nH]c1c(N3CCSCC3)ncnc12 do in these assays?
IL-1B inflam inh: -8; 12-LOX inh: 13%; DT40 TDP1 no CPT: 18µM*; DT40 TDP1 CPT: inconclusive; HT1080 IDH1KD tx: -29%; HT1080NT lethal: -21%

How did O=C(O)/C=C/c1ccc(Cl)cc1 do in these assays?
12-LOX inh: -2%

What do the screens show for `C=CCSc1nc(-c2ccccc2)cc(C(F)(F)F)c1C#N`?
12-LOX inh: -16%

What do the screens show for `CCCn1c(=N)n(CC(O)COc2ccc(C)cc2)c2ccccc21` (stereo unspecified)?
12-LOX inh: -21%; DT40 TDP1 no CPT: 5.2µM*; DT40 TDP1 CPT: 4.6µM*; HT1080 IDH1KD tx: 16µM*; HT1080NT lethal: 16µM*

Source: PubChem
